# Assay outcomes deposited in PubChem by National Center for Advancing Translational Sciences (NCATS).
# Compounds with a hit are over-represented: about 5.3% of the library has one in this group of screens.
# HCV inhibitor: blocks hepatitis C virus; Huh7.5.1 HCVcc-Cre infection, luciferase reporter, 44 h; Potency, µM (series often up to 41.8 µM), without a hit: top-dose activity change, negative = inhibition, actives largely listed as inhibitors; 3.4% of 340,000 active; note: % is set by controls: 0 for no effect and ±100 for the full control effect
#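 A cell-based infection assay in which seeded cells (1,000 per well) receive test compound after 4 h, are inoculated with HCVcc-Cre at approximately 0.5 moi, and are incubated 44 h before luminescence detection.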
# Vaccinia mCherry: inhibitors of vaccinia virus infection (mCherry reporter signal); Vaccinia virus mCherry reporter infection, fluorescence; Potency, µM (highest dose often 36.5 µM), inactives show at the top dose activity change, negative = inhibition, usual class: inhibitors; 0.63% of 310,000 active; AID 720579; calls by dose curve; tested in A549 cells; note: % is set by controls: 0 for no effect and ±100 for the full control effect; nearly all actives have a fitted effect of over 35% in size
# MARV entry inh: Marburg virus entry inhibition; Marburg virus pseudotyped entry inhibition, cell reporter; Potency, µM (titrated, usually from 37.8 µM), without a hit: at the highest dose activity change, negative = inhibition, usual class: inhibitors; 1.8% of 300,000 active; calls by dose curve; tested in HEK293 cells; note: % is set by controls: 0 for no effect and ±100 for the full control effect
# Vaccinia Venus: vaccinia inhibition (Venus reporter) | Vaccinia virus Venus reporter expression, fluorescence | Potency, µM (highest dose often 36.5 µM), without a hit: at the top dose activity change, negative = inhibition, hits mostly inhibitors | 0.46% of 330,000 active; calls by dose curve; tested in A549 cells; note: % is set by controls: 0 for no effect and ±100 for the full control effect; nearly all actives have a fitted effect of over 30% in size
# LASV entry inh: inhibitors of Lassa virus binding or cell entry; Lassa virus pseudotype entry inhibition, cell reporter; 1.2% of 300,000 active; AID 540256; Potency, µM (top dose mostly 37.9 µM), inactives show at the top dose activity change, negative = inhibition, actives largely listed as inhibitors; calls by dose curve; tested in HEK293 cells; note: % is set by controls: 0 for no effect and ±100 for the full control effect; nearly all actives have a fitted effect of over 50% in size
# FMDV inh: foot and mouth disease virus antiviral activity; 1.2% of 410,000 active; AID 1159524; Potency, µM (doses to about 57.9 µM), for inactives: at the top dose activity change, negative = inhibition, most hits filed as inhibitors; FMDV antiviral cell-based qHTS; calls by dose curve; tested in HEK293T cells; note: read-out not given here; % is set by controls: 0 for no effect and ±100 for the full control effect; nearly all actives have a fitted effect of over 45% in size
# HCV inh confirm: confirmation of hepatitis C virus inhibitors | HCVcc-Cre infectious virus cell assay, luciferase, inhibition | 78% of 640 active | Potency, µM (top dose mostly 41.8 µM), for inactives: top-dose activity, negative = inhibition, most hits filed as inhibitors | shares compounds with HCV inhibitor; note: nearly all actives have a fitted effect of over 80% in size
# HCV host tox: host cell cytotoxicity counter-screen for HCV inhibitors | Potency, µM (doses to about 41.8 µM), for inactives: at the top dose activity change, negative = cytotoxicity, most hits filed as inhibitors | AID 720576 | HCV host cell line cytotoxicity counterscreen | shares compounds with HCV inhibitor | 22% of 640 active;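 note: 44 h compound exposure; % is set by controls: 0 for no effect and ±100 for the full control effect; nearly all actives have a fitted effect of over 55% in size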
# An asterisk follows results filed as active; i = inactive; ? = inconclusive; · = no result shown; [ ] = another dose, or the depositor's remark. Unless noted, calls come from the whole dose curve; as a rule, active = well fitted curve in the direction sought with a large enough effect; inconclusive = small, poorly fitted or top-dose-only effect, or another doubt; inactive = no such curve, though single readings can be large; an effect the other way counts as inactive or inconclusive. Potency is the fitted concentration of half-maximal effect.
SMILES,HCV inhibitor,Vaccinia mCherry,MARV entry inh,Vaccinia Venus,LASV entry inh,FMDV inh,HCV inh confirm,HCV host tox
CCN(CCCN(C)C)c1ccc(/C=C/c2ccnc3ccccc23)cc1,·,-18.8%,·,7.0%,·,·,·,·
Cn1c(SCC(=O)Nc2ccccc2F)nc2c(c1=O)SCC2,6.31µM*,-17.8%,-24.3%,-21.0%,1.3%,-23.6%,22.3µM*,-22.5%
CCOC(=O)c1cc2c(=O)n3ccccc3nc2n(CCCOC)c1=NC(=O)C(C)(C)C,?,-7.4%,-2.7%,-8.0%,-6.4%,-16.5%,?,-15.5%
CNC(=S)Nc1ccc(N2CCN(c3ccc(C(F)(F)F)cn3)CC2)nc1,2.51µM*,-20.3%,13.9%[46.1 µM],?,0.0%[46.1 µM],-25.0%,4.99µM*,?
Cc1cc(=O)n(C)c(=O)n1CCCCCCOc1cccc([N+](=O)[O-])c1,7.08µM*,-25.8%,-55.5%,-12.2%,9.7%,?,9.95µM*,-18.9%
Cc1nc(N)nc(N)c1CCCc1ccc(Cl)c(Cl)c1,3.98µM*,-58.4%,?,-71.2%,?,-8.7%,7.05µM*,?
Cc1nc2ccccc2n1Cc1ccc(Br)cc1,2.51µM*,i,?,-0.4%,-25.2%,?,1.99µM*,1.99µM*
C#CCOCCOCCOCCNc1nc(N2CCOCC2)nc(N2CCN(C(=O)CCCCCCCCCCNC(=O)Cn3cc(CCCCCN)nn3)CC2)n1,18.6%,i,·,-20.7%,·,0.3%,·,·
COc1ccc(-c2csc(NC(=O)C3CSC4(C)CCC(=O)N34)n2)c(OC)c1 (centres undefined),8.91µM*,?,-25.5%,?,?,-2.1%,28µM*,-14.8%
NC(=O)c1ncn([C@@H]2O[C@H](CNCc3ccc(-c4cc(C(F)(F)F)ccc4Cl)o3)[C@@H](O)[C@H]2O)n1,3.16µM*,i,·,0.0%,·,-17.1%,-16.5%,0.025µM*
COc1cc(/C=C/c2ccc3ccccc3n2)cc(OC)c1OC,·,?,·,-26.0%,·,·,·,·
CCCCCCCCCCCCC(=O)N1CCCC[C@H]1CNC(=O)[C@@H](N)CCCCN,·,·,·,·,·,-17.5%,·,·
O=C(NCc1ccccc1)C1(C(F)(F)F)CC(CCCO)CCCO1 (centres undefined),-22.1%,i,·,-18.2%,·,-11.2%,·,·
Cc1cccc(CS(=O)(=O)c2ncc(Cl)c(C(=O)Nc3c(C)cccc3C)n2)c1,6.31µM*,·,·,·,·,-10.7%,9.95µM*,28µM*
COc1ccc(-c2nc(SCc3ccccc3)n(S(C)(=O)=O)n2)cc1,2.82µM*,·,-10.7%,·,-3.4%,-17.8%,-27.1%,34.5%
CCCCN(C(=O)C(C)N1C(=O)c2ccccc2C1=O)c1c(N)n(CC(C)C)c(=O)[nH]c1=O (centres undefined),22.7%,-14.0%,15.6%,-16.3%,11.0%,-14.7%,·,·
CC1=C(/C=C/C(=C/C=C/C(C)=C/C(=O)O)c2ccc(C)cc2)C(C)(C)CCC1,·,·,·,·,·,34.9%,·,·
CCN1C(=NCc2ccc3c(c2)OCO3)NC(CCc2ccccc2)C(C(=O)OC)=C1C (centres undefined),·,·,-29.8%[14.2 µM],·,?,·,·,·
COc1ccccc1CNC(=O)C1CCC(CNS(=O)(=O)c2ccc3c(c2)CCCC(=O)N3)CC1 (centres undefined),·,-3.2%,·,1.9%,8.8%[46.1 µM],-16.2%,·,·
Cc1ccc(S(=O)(=O)N(C)C)cc1-n1c(SCC(=O)Nc2ccc(F)cc2Cl)nc2ccccc2c1=O,1.26µM*,-14.8%,?,-13.8%,?,-28.3%,14.1µM*,38.2%
CCCOc1ccc(/C=N/Nc2cccc([N+](=O)[O-])c2)c(O)c1,?,?,?,?,?,5.6%,28µM*,-30.3%
Cc1ccc(NC(=O)c2oc3ccc(S(=O)(=O)N4CCC5(CC4)OCCO5)cc3c2C)cc1Cl,·,-3.5%,·,-10.1%,4.3%[46.1 µM],-22.6%,·,·
COc1ccc(-c2nc(-c3ccncc3)no2)cc1,-6.3%,·,·,·,·,-1.4%,·,·
